High-throughput results: PubChem BioAssay, National Center for Advancing Translational Sciences (NCATS)
RE007 growth inh: less growth of the S. pombe RE007 Vpr strain; 360,000 tested, 0.21% active; Potency, µM (top dose mostly 92.2 µM), hits mostly inhibitors; S. pombe RE007 Vpr strain, BacTiter-Glo ATP luminescence, 24 h; active = well fitted falling curve with a large enough effect; inconclusive = small, poorly fitted or top-dose-only effect; inactive = no such curve, though single readings can be large or run the other way; also: nearly all actives have a fitted effect of over 50% in size
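Fission yeast RE007 carrying one integrated HIV-1 vpr copy, seeded at OD 0.01 in PMG+AL medium with 23 nL pinned compound. Grown 24 h at 30 degrees; viability read by BacTiter-Glo luminescence after 5 min.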
AmpC no deterg: blocks E. coli AmpC beta-lactamase in detergent-free assay. AmpC nitrocefin hydrolysis, absorbance 480 nm, 0.0001% Triton. Potency, µM (series often up to 57.1 µM), actives largely listed as inhibitors. 330,000 tested, 0.52% active. AID 485341; also: nearly all actives have a fitted effect of over 20% in size
Target sequence (P00811 whole entry, looked up): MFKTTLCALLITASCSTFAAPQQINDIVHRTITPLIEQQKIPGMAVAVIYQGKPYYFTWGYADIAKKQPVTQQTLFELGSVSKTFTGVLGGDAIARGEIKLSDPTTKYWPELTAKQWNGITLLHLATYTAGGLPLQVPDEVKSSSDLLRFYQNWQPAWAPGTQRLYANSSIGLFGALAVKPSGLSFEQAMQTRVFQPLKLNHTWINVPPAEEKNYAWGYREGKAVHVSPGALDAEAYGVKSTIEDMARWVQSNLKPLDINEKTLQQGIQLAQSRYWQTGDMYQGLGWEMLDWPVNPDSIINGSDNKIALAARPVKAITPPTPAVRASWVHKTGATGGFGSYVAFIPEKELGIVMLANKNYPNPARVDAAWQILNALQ
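AmpC (5.3 nM in the dispensed reagent) in 20 mM phosphate pH 7.0 with 0.01% (detergent screen) or 0.0001% Triton X-100 was preincubated with compounds for 15 min at room temperature. Nitrocefin was then added from an 800 uM solution, and hydrolysis was followed at 480 nm.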
AMA1-RON2 inh: AMA1-RON2 (P. falciparum) interaction inhibition; Potency, µM (doses to about 58.2 µM), most hits filed as inhibitors; 360,000 tested, 0.2% active; AlphaScreen AMA1-biotinylated RON2 peptide binding; also: nearly all actives have a fitted effect of over 45% in size
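AMA1 (3D7) with his tag at 25 nM final met compounds first, then biotinylated RON2 peptide at 25 nM; detection used donor plus acceptor beads, 10 µg/mL apiece, read by AlphaScreen after 30 min at room temperature.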
Sm TGR block: inhibitors of Schistosoma mansoni thioredoxin glutathione reductase; Q962Y6; purified TGR, DTNB reduction, TNB absorbance 405 nm; Potency, µM (top dose mostly 114 µM), usual class: inhibitors; 360,000 tested, 3% active; also: nearly all actives have a fitted effect of over 60% in size
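Kinetic colorimetric format: TGR-catalysed, NADPH-driven DTNB reduction monitored via TNB absorbance. Enzyme dispensed at 20 nM; compound exposure 15 min at room temperature before reaction start.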
AmpC inh detg: blocks E. coli AmpC beta-lactamase in detergent assay | P00811 | AmpC hydrolysis of nitrocefin, absorbance 480 nm, 0.01% Triton | Potency, µM (series often up to 114 µM), hits mostly inhibitors | 370,000 tested, 0.041% active; also: nearly all actives have a fitted effect of over 25% in size
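AmpC (5.3 nM in the dispensed reagent) in 20 mM phosphate pH 7.0 with 0.01% (detergent screen) or 0.0001% Triton X-100 was preincubated with compounds for 15 min at room temperature. Nitrocefin was then added from an 800 uM solution, and hydrolysis was followed at 480 nm.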
Numbers stand for hits; i = inactive; ? = inconclusive; nt = not tested or not shown; [ ] = another dose, or the depositor's remark. Hits are enriched below; roughly 3.2% of the tested compounds scored in any of these assays. Unless noted, calls follow the shape of the dose curve; as a rule, active = well fitted curve in the direction sought with a large enough effect; inconclusive = small, poorly fitted or top-dose-only effect, or another doubt; inactive = no such curve, though single readings can be large; an effect the other way counts as inactive or inconclusive.

SMILES	RE007 growth inh	AmpC no deterg	AMA1-RON2 inh	Sm TGR block	AmpC inh detg
CCOC(=O)C1CCC(CN(Cc2ccc(Cl)cc2)S(=O)(=O)c2ccc(F)c(C(=O)Nc3cccc(F)c3)c2)CC1 (stereo unspecified)	nt	nt	nt	i	i
O=C1NC(c2ccccc2)=N/C1=C/c1ccco1	i	i	i	50µM	i
CN1C(=O)NC(=O)/C(=C\c2ccc([N+](=O)[O-])o2)C1=O	i	i	?	7.94µM	i
CCCCc1ccc(NC(=O)CSc2nc(=O)[nH]c3c2CCCC3)cc1	nt	nt	nt	i	i
Cc1ccc(S(=O)(=O)NNC(=O)c2ccc(O)cc2)cc1	i	i	i	i	i
CC(=O)c1cccc(NC(=O)c2noc3c2CSc2ccccc2-3)c1	nt	nt	nt	11.2µM	i
CCc1nnc(NC(=O)CSc2ccc(-c3ccco3)nn2)s1	i	i	i	7.1µM	i
COc1ccc(N2CCN(CC(O)COc3ccc(C)cc3C)CC2)cc1 (stereo unspecified)	i	i	25µM	i	i
CCOC(=O)c1c(C)oc2nc(C)nc(NCc3ccccc3OC)c12	nt	nt	nt	i	i
COc1ccc(Cl)cc1C(Nc1cccnc1)c1ccc2cccnc2c1O (stereo unspecified)	?	i	i	0.1µM	i
O=[N+]([O-])c1cc(S(=O)(=O)N2CCCCCC2)ccc1F	i	i	i	22.4µM	i
CCn1c(C)nc2cc(C(=O)N/N=C/c3ccc(O)c(O)c3O)ccc21	i	i	14.1µM	nt	i
CCOC(=O)C1=C(C)N=c2s/c(=C\c3ccc(C(=O)O)cc3)c(=O)n2C1c1ccc(F)cc1 (stereo unspecified)	i	i	i	i	i
COc1ccc(Nc2nc3cc(Cl)c(Cl)cc3n3cnnc23)cc1Cl	nt	nt	nt	i	i
CCc1ccc(S(=O)(=O)NCCc2csc(-c3cccnc3)n2)s1	i	35µM	i	i	i
COc1ccccc1CNC(=O)C1CCCN(c2nnc(-n3c(C)ccc3C)s2)C1 (stereo unspecified)	nt	nt	nt	?	i
COC(=O)c1sc(S(=O)(=O)N2CCCCC2)c(C(=O)OC)c1C	i	i	i	i	i
Cc1cc(/C=N/NC(=O)C(O)(c2ccccc2)c2ccccc2)c(C)n1-c1cccc(C(=O)O)c1	i	i	i	32µM	i
CC1CCN(S(=O)(=O)c2ccc3c(c2)oc(=O)n3CC(=O)N2CCCCC2)CC1	nt	nt	nt	i	i
CC(/C=N/n1c(-c2ccc(Cl)cc2)n[nH]c1=S)=C\c1ccco1	nt	i	i	i	i
Cc1ccc(CN2C(=O)CSCC2(C)C(=O)NCc2ccccc2)cc1 (stereo unspecified)	i	nt	i	nt	nt
Nc1nnc(SC2CC(=O)N(c3ccccc3)C2=O)s1 (stereo unspecified)	28µM	i	i	2.5µM	?
Cc1ccc(NC(=O)C2CCCN2S(=O)(=O)c2ccc3c(c2)CCCC(=O)N3)cc1C (stereo unspecified)	nt	nt	nt	i	i
O=C(COC(=O)CCS(=O)(=O)c1ccccc1)Nc1ccccc1	i	i	i	8.9µM	i
O=C1NC(=O)N(Cc2ccco2)C(=O)/C1=C/c1cccn1CCOc1ccccc1Cl	i	13µM	i	?	i
SMILES	RE007 growth inh	AmpC no deterg	AMA1-RON2 inh	Sm TGR block	AmpC inh detg
C#CCOCCOCCOCCNc1nc(N2CCN(C(=O)[C@H](CCC(=O)O)n3cc(C(N)CO)nn3)CC2)nc(N2CCN(C(=O)[C@H](Cc3ccc(O)cc3)n3cc(C(N)CC(C)C)nn3)CC2)n1 (stereo partly specified)	nt	i	nt	10µM	i
COc1ccccc1NC(=S)NC(=O)CCc1ccccc1	i	i	i	4.5µM	i
CCc1ccc(NC(=O)CC2C(=O)N(c3cccc(C)c3)C(=O)N2Cc2cccs2)cc1 (stereo unspecified)	nt	nt	nt	i	i
Cn1c(CSc2nc3ccccc3n2C)nc2ccccc21	i	i	i	i	i
CCc1ccc(NC(=O)CSc2nccn2C2CCCC2)cc1	nt	nt	nt	i	i
CCN(CC)S(=O)(=O)c1ccc2c(c1)nc(CN(C)C(=O)Nc1ccc(C)c(Cl)c1)n2C	nt	nt	nt	i	i
CN1C(=O)/C(=C/c2cccc([N+](=O)[O-])c2)C(=O)N1c1ccccc1	i	i	i	25µM	i
CC(C)Oc1cccc(C(=O)NC(=S)Nc2cccnc2)c1	i	i	i	?	?
Cc1ccc(C(=O)N2CCN(Cc3cc(=O)n4nc(-c5ccccc5)sc4n3)CC2)cc1	nt	nt	nt	i	i
CCN1C(=O)/C(=C\c2ccc(-c3cccc(C(=O)OC)c3)o2)SC1=Nc1ccc(C(=O)O)cc1	nt	i	nt	i	i
CCn1cc(C(=O)NCCOC)c(=O)c2cc(S(=O)(=O)N3CCOCC3)ccc21	nt	nt	nt	i	i
Cc1ccn2c(C(=O)CSc3ccccc3Cl)c(C)nc2c1	i	0.316µM	i	i	i
Oc1c(C(Nc2cccc(C(F)(F)F)c2)c2cccnc2)ccc2cccnc12 (stereo unspecified)	i	i	i	0.708µM	i
COCc1cc(=O)[nH]c(SCCS(=O)(=O)c2ccc(Cl)cc2Cl)n1	i	i	i	0.32µM	i
O=C(Nc1ccc(F)cc1)c1nc[nH]c1C(=O)O	i	i	14µM	i	i
Cc1cccc(N2CCN(C(=O)CCCn3ncn4c(cc5occc54)c3=O)CC2)c1C	nt	nt	nt	i	i
CC(C)(C)OC(=O)N1CCC(c2c(C(=O)N3CCN(Cc4ccccc4)CC3)cnn2-c2cccc(Cl)c2)CC1	nt	nt	nt	i	i
Cc1cc(C)c(C)c(S(=O)(=O)ON2C(=O)c3ccccc3C2=O)c1C	?	i	i	1.4µM	56µM
CCc1cnc2c(c1SCC(=O)Nc1ccc(C(=O)OC)cc1)c(=O)n(C)c(=O)n2C	nt	nt	nt	i	i
N=C1/C(=C/c2ccc(-c3cccc(C(=O)O)c3)o2)C(=O)N=C2SC=C(c3ccccc3)N12	i	i	?	i	50µM
